Data on 30 sequences can be found in PubChem BioAssay AID1508600 (Functional Genomics Laboratory (NCATS/FGL), 2020).

Screen size: about 53,000 sequences; about 3,700 (7%) were called active.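 Rule for the calls: active = gene knockdowns whose robust z-score for IL-1 alpha signal is at least 2 or at most -2, so actives lie on both sides; inactive = the rest.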 Many of the other results were omitted from the sample, so actives are more common in it than they were.

This assay in a line: Components of the Cytosolic LPS Sensing Pathway: Gene Identification via Genome-wide siRNA Screen.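 Note: robust z of the log signal after scaling to non-targeting control siRNA wells of the plate.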 As to conditions: RAW264.7 macrophages, IL-1a HTRF, actives lie on both sides, screened at 100 nM (by protocol), cells primed 5 h with Pam3CSK4 first. The method in brief: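 IL-1a HTRF of supernatants after 24 hour LipidA transfection of Pam3CSK4-primed (5 hours) RAW264.7 cells, 48h post-siRNA transfection (100 nM). Scores: percent of plate negative-control median, then log-based robust z-score.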
For the sequence CCAAGGCCAUCUCAUUUUCTT against Olfr749, the z-score was 0.511 (inactive).
For the sequence GGUUACAUGGAUUGAAGCUTT against Scrn3, the z-score was 0.183 (inactive).
As for GCCUAUUGUAGUGUUACAUTT against Cyp2c67, the z-score was -0.887 (inactive).
For GGUUGUUCAUGAGCCGAACTT against Rpl18, the z-score was -0.0641 (inactive).
On to GGUCAGGUCUUUUUAUACATT against Zfp354a, for which the z-score was 2.56 (active).
For “GGCCUUAGGAAAAAAAAAGTT against Bad”, the z-score was 0.956 (inactive).
As for GGCAACAUUAGAAGACAGUTT against Tfb1m, the z-score is -0.591 (inactive).
The figure for GGAGAAGUUUAAGGAGAUUTT against Dnajb5 is 1.54 (inactive); for GGAAGAUAACCAUUUUGAATT against Setd4 it is -0.777 (inactive).
The figure for GUGAAGAAAGCACUGUUGATT against Olfr978 is 0.387 (inactive); for GCCACGUUCAAACAGUACCTT against Slc1a7 it is 3.94 (active).
For the sequence GGUUAGCCAGCUGAAUCAATT against Cxxc4, the z-score was 1.89 (inactive).
Consider GGAGGGUGAUCUCAUUGAATT against Prkd1, for which the z-score is 0.479 (inactive).
For the sequence GCUAUUGGGUAAUUUGCUUTT against Slco4a1, the z-score is 0.436 (inactive).
Take GGAUCUCUCUUUCCUCCUCTT against Gli1: the z-score is 0.0792 (inactive).
As for GGCAGAGCUAGAUCAAAUUTT against Retreg1, the z-score is 3.58 (active).
As to GGAGUUCCUAUUUAAUCCCTT against Hoxb8, the z-score is -0.419 (inactive).
For the sequence GGCAAAAAAAACUGCUAUATT against Adgrg7, the z-score was 3.36 (active).
On to CGGGUUCCCAGGAAUUAAGTT against Col4a6, for which the z-score was 0.304 (inactive).
Regarding GCCAAACGCAUCAUGGAAATT against Arglu1, the z-score was -0.59 (inactive).
As for CCAUUUAAUCCAUAUUUCCTT against Gnao1, the figure is -2.05 (active); as for GGAAAUCUGAAGAAUCAAGTT against Zup1, -0.621 (inactive).
In the case of GGUAUUAUGACUGUAAAGGTT against Endou, the z-score was 0.0412 (inactive).
As for CCUGGUAACCUGCUAAAAGTT against Gm5124, the z-score is 1.24 (inactive).
Turning to GCUUCAAGUCAACUUAGUCTT against Hal, the z-score is 1.24 (inactive).
For GGAACUCUUUUCCUAAAAUTT against Slco1a5, the z-score is -0.838 (inactive).
As for GCAUUCAUGUGCUCUGCCCTT against Ifitm6, the figure is -0.952 (inactive); as for CCUCUUAGCUAGAUCUUACTT against Smu1, -2.41 (active).
GGUAAGCAUGGAAAGGCUGTT against Prdm15: the z-score is -0.0134 (inactive).
As for GGUUCUCAUCAUUUCAACUTT against Sh3bgrl, the figure is -1.61 (inactive).
